Results taken from PubChem BioAssay AID651588 (Broad Institute, 2012).
Potency and affinity values are given separately. The source made the active and inactive calls.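 How the source made its calls: active means compounds lowering reporter light with a fitted half-maximal concentration no more than twice the top tested dose; inconclusive means flat response with inhibition between 30 and 70%, or poor fit; inactive means rising signal, flat response, or weak potency.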

Experiment: inhibitors of TRPM1-promoter reporter in SK-MEL-5 – cell-based, luciferase, dry powder, set 9, MITF inhibitor project, dose response (AID 651588)

| Compound | outcome |
| --- | --- |
| Cc1ccc(NC2=CC(=O)c3ccccc3C2=O)cc1 | inactive |
| O=C1C=C(Nc2ccccc2)C(=O)c2ccccc21 | inactive |
